From PMC7862700, “An all-to-all approach to the identification of sequence-specific readers for epigenetic DNA modifications on cytosine” come the findings set out here.

Holding throughout (assay): DAPPL (digital affinity profiling via proximity ligation, sequencing); 10 mM Tris-HCl pH 7.5, 50 mM NaCl, 1 mM DTT, 4% glycerol, room temperature, 30 min; GST-TFs on glutathione beads, 16-mer random dsDNA library, 0.1% formaldehyde crosslink after washing; high values mean tight binding
One experiment deals with T1, FLI1 (Homo sapiens, UniProt Q01543 1-452).
T1 sequence: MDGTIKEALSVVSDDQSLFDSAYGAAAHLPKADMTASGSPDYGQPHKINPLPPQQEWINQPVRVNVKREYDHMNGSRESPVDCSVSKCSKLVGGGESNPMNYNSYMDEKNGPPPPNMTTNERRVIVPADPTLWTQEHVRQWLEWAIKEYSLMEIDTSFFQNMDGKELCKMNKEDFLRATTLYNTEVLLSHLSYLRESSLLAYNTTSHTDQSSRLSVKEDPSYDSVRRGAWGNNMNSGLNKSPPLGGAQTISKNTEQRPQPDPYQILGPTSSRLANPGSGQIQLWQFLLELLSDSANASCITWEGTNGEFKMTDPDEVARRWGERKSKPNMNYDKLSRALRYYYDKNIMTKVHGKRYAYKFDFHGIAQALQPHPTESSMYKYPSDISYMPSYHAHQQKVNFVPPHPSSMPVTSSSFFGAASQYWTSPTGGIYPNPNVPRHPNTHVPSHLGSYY
The conditions noted are these: protein: recombinant; tags: N-terminal GST; dsDNA, one strand shown. An outline of the steps:
(§1)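 Beads coated with glutathione captured GST-fused human transcription factors that had been expressed in yeast, and the factors were then given DNA barcodes and pooled with a tag-only sample. The pools were incubated with 200 nmole of a random double-stranded 16-mer DNA library in Tris/NaCl/DTT/glycerol buffer for 30 min at room temperature, washed, crosslinked with 0.1% formaldehyde and proximity-ligated with BsaI/T4 ligase at 37 °C for 1 h. PCR amplification and Illumina NextSeq500 sequencing came last. Binding signal is each hexamer's read frequency for a factor divided by its frequency for the tag-only sample.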

The target in the next experiment is T2, ELK1 (Homo sapiens, UniProt P19419 1-428).
T2 sequence: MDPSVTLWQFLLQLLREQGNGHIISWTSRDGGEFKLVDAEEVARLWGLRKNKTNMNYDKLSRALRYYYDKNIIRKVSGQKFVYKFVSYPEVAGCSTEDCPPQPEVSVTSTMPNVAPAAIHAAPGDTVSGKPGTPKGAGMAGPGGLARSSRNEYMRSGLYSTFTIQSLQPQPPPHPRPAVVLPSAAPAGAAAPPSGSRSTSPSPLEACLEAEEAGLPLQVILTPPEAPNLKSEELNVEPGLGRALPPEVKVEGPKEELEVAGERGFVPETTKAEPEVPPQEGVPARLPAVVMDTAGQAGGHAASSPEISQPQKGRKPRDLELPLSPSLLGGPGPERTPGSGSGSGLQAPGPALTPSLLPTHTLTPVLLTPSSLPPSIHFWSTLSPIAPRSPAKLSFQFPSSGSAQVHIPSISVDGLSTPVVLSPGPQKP
The following applies: protein: recombinant; tags: N-terminal GST; dsDNA, one strand shown. An outline of the steps:
as §1

A further experiment concerns the target T3, GABPA (Homo sapiens, UniProt Q06546 1-454).
T3 sequence: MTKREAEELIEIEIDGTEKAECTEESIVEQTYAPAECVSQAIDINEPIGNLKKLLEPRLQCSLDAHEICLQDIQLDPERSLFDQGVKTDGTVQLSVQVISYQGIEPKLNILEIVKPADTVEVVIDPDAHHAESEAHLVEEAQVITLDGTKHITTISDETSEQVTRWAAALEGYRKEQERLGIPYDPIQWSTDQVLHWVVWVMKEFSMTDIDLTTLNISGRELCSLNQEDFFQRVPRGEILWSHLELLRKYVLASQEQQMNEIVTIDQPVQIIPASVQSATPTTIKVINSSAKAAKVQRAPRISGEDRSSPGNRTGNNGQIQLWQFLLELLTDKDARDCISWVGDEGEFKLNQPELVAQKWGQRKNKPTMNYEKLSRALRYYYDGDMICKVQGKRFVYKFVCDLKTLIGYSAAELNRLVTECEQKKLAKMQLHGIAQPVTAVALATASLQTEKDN
The conditions noted are these: protein: recombinant; tags: N-terminal GST; dsDNA, one strand shown. An outline of the steps: as §1

In the next experiment the target is T4, ERG (Homo sapiens, UniProt P11308 1-479).
T4 sequence: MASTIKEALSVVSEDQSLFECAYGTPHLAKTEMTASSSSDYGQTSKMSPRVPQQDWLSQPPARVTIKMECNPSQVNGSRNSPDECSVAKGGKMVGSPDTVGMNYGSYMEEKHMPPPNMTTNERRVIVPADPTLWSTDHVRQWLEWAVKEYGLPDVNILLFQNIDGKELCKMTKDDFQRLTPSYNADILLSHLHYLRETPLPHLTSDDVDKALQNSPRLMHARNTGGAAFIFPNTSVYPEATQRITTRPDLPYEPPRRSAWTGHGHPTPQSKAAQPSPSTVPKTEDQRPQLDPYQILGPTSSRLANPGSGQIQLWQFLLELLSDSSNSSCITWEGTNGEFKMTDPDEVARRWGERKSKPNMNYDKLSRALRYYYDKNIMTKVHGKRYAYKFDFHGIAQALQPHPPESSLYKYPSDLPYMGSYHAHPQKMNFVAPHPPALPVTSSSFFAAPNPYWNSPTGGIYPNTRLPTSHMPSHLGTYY
The following applies: protein: recombinant; tags: N-terminal GST; dsDNA, one strand shown. In a few lines:
as §1

The next experiment has as its target ELF1 (Homo sapiens, UniProt P32519 1-619). The conditions noted are these: protein: recombinant; tags: N-terminal GST; dsDNA, one strand shown. An outline of the steps: as §1
The target in a further experiment is T5, EHF (Homo sapiens, UniProt Q9NZC4 1-300).
T5 sequence: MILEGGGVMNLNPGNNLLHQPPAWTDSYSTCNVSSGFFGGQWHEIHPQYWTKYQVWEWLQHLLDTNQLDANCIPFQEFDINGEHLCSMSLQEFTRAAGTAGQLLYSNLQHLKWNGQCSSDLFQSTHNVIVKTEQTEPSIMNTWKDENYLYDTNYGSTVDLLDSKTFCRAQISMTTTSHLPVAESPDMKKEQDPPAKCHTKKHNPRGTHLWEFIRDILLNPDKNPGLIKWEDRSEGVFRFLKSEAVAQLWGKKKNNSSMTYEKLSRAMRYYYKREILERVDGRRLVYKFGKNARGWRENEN
The conditions noted are these: protein: recombinant; tags: N-terminal GST; dsDNA, one strand shown. In a few lines: as §1

For the next experiment, the target named is SPI1 (Homo sapiens, UniProt P17947 1-270). The conditions noted are these: protein: recombinant; tags: N-terminal GST; dsDNA, one strand shown. In a few lines:
as §1

A further experiment deals with SPIB (Homo sapiens, UniProt Q01892 1-262). The following applies: protein: recombinant; tags: N-terminal GST; dsDNA, one strand shown. An outline of the steps:
as §1

A further experiment addresses T6, ELK3 (Homo sapiens, UniProt P41970 1-407).
T6 sequence: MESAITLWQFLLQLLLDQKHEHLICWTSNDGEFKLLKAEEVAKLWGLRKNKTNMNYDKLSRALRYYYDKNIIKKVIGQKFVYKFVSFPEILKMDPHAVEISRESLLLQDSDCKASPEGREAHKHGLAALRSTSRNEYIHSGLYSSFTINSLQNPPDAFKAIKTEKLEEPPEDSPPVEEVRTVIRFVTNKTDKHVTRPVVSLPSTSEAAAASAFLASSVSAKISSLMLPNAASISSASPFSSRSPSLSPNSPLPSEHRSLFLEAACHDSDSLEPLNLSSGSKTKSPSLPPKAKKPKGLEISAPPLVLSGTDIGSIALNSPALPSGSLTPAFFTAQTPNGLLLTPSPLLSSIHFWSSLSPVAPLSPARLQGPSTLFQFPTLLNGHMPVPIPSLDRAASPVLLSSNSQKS
The conditions noted are these: protein: recombinant; tags: N-terminal GST; dsDNA, one strand shown. In a few lines:
as §1

A further experiment addresses T7, FEV (Homo sapiens, UniProt Q99581 1-238).
T7 sequence: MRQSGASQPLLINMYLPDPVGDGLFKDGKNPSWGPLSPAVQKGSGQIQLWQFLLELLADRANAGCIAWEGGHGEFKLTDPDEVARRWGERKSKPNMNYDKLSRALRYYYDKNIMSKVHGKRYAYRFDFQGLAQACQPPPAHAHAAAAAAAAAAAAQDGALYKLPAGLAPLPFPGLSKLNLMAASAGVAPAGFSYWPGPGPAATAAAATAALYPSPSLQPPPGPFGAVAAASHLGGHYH
The following applies: protein: recombinant; tags: N-terminal GST; dsDNA, one strand shown. In a few lines:
as §1

For the next experiment, the target named is ETV5 (Homo sapiens, UniProt P41161 1-510). The conditions noted are these: protein: recombinant; tags: N-terminal GST; dsDNA, one strand shown. In a few lines:
as §1

For another experiment, the target named is HSF1 (Homo sapiens, UniProt Q00613 1-529). The following applies: protein: recombinant; tags: N-terminal GST; chain copies: 3; dsDNA, one strand shown. In a few lines: as §1
For the next experiment, the target named is T8, SPIC (Homo sapiens, UniProt Q8N5J4 1-248).
T8 sequence: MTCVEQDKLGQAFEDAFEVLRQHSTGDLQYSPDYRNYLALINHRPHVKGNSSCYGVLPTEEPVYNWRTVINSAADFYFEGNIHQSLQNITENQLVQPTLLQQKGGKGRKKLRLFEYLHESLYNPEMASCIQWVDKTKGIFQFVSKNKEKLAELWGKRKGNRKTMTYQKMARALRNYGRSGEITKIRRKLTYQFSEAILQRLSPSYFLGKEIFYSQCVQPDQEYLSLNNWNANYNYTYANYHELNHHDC
The conditions noted are these: protein: recombinant; tags: N-terminal GST; dsDNA, one strand shown. An outline of the steps: as §1

The target in a further experiment is ELF4 (Homo sapiens, UniProt Q99607 1-663). The conditions noted are these: protein: recombinant; tags: N-terminal GST; dsDNA, one strand shown. An outline of the steps:
as §1

For another experiment, the target named is T9, ETV2 (Homo sapiens, UniProt O00321 1-342).
T9 sequence: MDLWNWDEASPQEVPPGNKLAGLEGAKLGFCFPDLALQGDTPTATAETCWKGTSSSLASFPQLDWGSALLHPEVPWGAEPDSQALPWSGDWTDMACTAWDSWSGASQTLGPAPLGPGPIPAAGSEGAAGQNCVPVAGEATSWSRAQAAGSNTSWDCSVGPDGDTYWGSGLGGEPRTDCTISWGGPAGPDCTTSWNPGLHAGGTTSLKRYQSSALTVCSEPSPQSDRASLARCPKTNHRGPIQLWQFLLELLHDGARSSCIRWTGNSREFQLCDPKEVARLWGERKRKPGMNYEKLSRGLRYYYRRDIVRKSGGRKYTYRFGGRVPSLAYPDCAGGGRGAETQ
The conditions noted are these: protein: recombinant; tags: N-terminal GST; dsDNA, one strand shown. An outline of the steps: as §1

A further experiment deals with T10, ELF3 (Homo sapiens, UniProt P78545 1-371).
T10 sequence: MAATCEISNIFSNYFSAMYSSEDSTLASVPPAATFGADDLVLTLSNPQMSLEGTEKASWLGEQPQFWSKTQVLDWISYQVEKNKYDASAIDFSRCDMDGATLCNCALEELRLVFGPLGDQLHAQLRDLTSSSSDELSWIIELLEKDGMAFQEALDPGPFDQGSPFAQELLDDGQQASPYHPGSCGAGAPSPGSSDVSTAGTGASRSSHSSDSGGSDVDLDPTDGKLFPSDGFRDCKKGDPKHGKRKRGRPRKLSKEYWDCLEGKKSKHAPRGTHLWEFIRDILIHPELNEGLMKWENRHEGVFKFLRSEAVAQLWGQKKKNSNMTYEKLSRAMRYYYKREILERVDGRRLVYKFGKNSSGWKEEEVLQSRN
The conditions noted are these: protein: recombinant; tags: N-terminal GST; dsDNA, one strand shown. An outline of the steps: as §1

The next experiment addresses CRX (Homo sapiens, UniProt O43186 1-299). The following applies: protein: recombinant; tags: N-terminal GST; dsDNA, one strand shown. In a few lines:
as §1

In another experiment the target is ETV1 (Homo sapiens, UniProt P50549 1-477). The following applies: protein: recombinant; tags: N-terminal GST; dsDNA, one strand shown. In a few lines: as §1
Chain of ETV1 (P50549 whole entry): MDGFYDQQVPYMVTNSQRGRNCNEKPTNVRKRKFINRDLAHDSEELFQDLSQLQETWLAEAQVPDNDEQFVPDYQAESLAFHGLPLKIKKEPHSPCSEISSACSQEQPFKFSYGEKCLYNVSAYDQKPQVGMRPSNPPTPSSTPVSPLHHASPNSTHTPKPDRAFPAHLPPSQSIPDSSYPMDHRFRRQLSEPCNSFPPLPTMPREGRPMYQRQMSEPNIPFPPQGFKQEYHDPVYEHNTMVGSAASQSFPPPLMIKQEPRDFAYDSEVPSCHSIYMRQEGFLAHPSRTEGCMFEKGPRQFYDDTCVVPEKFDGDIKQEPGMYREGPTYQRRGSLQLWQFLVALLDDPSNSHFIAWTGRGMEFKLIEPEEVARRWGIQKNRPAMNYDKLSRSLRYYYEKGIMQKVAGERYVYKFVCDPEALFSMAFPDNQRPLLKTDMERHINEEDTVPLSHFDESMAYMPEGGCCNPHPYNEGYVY

Chain of ELF1 (P32519 whole entry): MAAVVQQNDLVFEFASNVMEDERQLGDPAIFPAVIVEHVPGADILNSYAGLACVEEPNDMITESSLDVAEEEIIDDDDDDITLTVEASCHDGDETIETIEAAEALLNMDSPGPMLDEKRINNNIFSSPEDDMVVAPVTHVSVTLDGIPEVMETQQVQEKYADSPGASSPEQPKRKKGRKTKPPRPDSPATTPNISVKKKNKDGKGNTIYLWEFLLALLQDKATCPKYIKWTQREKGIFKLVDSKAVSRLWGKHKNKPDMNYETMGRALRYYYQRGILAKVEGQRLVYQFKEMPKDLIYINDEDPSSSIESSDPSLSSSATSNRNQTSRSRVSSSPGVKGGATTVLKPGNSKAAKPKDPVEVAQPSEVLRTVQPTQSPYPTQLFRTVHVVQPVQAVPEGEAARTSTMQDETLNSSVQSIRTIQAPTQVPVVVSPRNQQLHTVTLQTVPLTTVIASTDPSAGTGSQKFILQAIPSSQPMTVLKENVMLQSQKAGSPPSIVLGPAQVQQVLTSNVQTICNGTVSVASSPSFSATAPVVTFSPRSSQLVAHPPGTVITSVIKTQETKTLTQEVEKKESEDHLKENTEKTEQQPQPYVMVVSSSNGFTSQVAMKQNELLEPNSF
Chain of ELF4 (Q99607 whole entry): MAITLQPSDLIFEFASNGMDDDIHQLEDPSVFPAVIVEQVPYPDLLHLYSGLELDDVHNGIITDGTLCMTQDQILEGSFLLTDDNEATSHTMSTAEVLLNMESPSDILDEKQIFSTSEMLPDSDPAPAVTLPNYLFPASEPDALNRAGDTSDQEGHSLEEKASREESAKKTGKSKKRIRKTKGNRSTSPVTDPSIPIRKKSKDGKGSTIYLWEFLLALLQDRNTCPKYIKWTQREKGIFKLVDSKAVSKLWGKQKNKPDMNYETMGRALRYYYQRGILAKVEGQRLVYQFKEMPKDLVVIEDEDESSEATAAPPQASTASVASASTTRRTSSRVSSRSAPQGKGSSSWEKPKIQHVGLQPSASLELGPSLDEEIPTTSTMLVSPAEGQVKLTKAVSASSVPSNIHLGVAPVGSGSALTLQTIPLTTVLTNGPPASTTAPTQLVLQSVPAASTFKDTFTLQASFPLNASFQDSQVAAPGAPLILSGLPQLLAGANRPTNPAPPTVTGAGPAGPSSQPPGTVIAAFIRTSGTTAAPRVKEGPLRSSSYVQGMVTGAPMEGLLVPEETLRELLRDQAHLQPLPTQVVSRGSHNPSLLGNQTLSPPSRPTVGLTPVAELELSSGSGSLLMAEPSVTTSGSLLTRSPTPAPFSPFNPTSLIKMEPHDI
Chain of SPIB (Q01892 whole entry): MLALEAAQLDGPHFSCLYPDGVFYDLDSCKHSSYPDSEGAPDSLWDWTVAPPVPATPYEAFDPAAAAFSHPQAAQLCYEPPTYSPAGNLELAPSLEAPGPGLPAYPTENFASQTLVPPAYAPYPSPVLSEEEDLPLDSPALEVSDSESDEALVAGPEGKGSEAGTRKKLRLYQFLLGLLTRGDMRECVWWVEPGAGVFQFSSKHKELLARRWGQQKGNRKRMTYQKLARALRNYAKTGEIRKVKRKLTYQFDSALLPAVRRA
Chain of ETV5 (P41161 whole entry): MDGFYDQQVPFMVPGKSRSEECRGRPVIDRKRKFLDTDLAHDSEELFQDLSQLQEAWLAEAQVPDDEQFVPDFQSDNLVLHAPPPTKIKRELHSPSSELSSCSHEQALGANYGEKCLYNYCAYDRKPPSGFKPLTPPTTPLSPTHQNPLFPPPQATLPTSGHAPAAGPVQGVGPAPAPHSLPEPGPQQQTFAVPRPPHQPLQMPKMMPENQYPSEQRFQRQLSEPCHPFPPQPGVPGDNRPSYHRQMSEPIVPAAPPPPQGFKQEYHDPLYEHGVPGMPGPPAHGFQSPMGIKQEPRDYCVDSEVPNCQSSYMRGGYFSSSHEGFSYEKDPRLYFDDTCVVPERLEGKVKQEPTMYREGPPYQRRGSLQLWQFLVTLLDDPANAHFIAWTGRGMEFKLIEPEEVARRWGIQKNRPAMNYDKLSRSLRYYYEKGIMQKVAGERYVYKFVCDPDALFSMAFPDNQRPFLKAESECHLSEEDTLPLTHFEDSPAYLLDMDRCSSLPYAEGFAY
Chain of CRX (O43186 whole entry): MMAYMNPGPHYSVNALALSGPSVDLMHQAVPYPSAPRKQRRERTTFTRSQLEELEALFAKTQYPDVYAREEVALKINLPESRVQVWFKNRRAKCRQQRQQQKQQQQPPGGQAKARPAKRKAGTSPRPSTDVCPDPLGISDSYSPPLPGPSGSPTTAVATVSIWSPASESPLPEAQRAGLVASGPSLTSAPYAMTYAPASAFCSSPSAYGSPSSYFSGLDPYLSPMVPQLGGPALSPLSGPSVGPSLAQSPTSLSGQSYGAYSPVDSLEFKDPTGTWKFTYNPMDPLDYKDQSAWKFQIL
Chain of HSF1 (Q00613 whole entry): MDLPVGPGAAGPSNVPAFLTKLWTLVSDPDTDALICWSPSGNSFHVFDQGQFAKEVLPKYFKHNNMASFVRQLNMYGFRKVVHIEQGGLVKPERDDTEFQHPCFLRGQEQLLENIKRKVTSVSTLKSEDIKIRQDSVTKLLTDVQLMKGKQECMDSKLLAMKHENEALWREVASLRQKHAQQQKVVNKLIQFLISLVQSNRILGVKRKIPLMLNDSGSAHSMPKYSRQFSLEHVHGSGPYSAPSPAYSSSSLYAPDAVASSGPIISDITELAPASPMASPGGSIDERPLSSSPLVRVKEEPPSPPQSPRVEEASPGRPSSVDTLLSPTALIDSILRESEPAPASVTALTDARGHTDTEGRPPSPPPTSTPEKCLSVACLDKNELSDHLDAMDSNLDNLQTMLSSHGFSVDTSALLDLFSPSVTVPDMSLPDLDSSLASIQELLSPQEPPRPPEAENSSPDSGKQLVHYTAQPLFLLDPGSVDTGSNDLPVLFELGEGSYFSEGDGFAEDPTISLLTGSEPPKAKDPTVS

For ATAAGC, the binding signal was 1.02 fold enrichment (6-mer frequency, TF over GST control) with FLI1; 1.09 fold enrichment (6-mer frequency, TF over GST control) in the experiment with ELK1; 1.11 fold enrichment (6-mer frequency, TF over GST control) with GABPA; 1.08 fold enrichment (6-mer frequency, TF over GST control) with ERG; 1.1 fold enrichment (6-mer frequency, TF over GST control) with ELF1; 1.05 fold enrichment (6-mer frequency, TF over GST control) in the experiment with EHF. Moreover, the binding signal with SPI1 is 1.01 fold enrichment (6-mer frequency, TF over GST control); with SPIB, 1.11 fold enrichment (6-mer frequency, TF over GST control); in the experiment with ELK3, 1.05 fold enrichment (6-mer frequency, TF over GST control); in the experiment with FEV, 1.02 fold enrichment (6-mer frequency, TF over GST control); in the experiment with ETV5, 1.11 fold enrichment (6-mer frequency, TF over GST control); in the experiment with HSF1, 1.67 fold enrichment (6-mer frequency, TF over GST control). Moreover, the binding signal in the experiment with SPIC was 1.08 fold enrichment (6-mer frequency, TF over GST control); in the experiment with ELF4 it was 1.11 fold enrichment (6-mer frequency, TF over GST control); with ETV2, 1.07 fold enrichment (6-mer frequency, TF over GST control); with ELF3, 1.12 fold enrichment (6-mer frequency, TF over GST control); with CRX, 2.4 fold enrichment (6-mer frequency, TF over GST control); with ETV1 it was 1.11 fold enrichment (6-mer frequency, TF over GST control).
